From PubChem BioAssay (NCI)
Compounds without any hit were thinned out: in the full panel of roughly 83,000, 20% have a hit.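 Step 1: grow cells in 96-well plates. Step 2: add test compound at a single concentration. Step 3: incubate 48 h. Step 4: record percent growth.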 Calls of active or inactive are those of the source. Rule for the calls: active = growth percent below 10; inactive = the rest.

Legend:
Assay in all cases: NCI-60 one-dose screen, 48 h (100 = growth as untreated, 0 = no growth, -100 = all killed)
Settings in all cases: 10 µM
[1] = system: 786-0 renal
[2] = system: MALME-3M melanoma
[3] = system: MDA-MB-231 breast
[4] = system: UACC-257 melanoma
[5] = system: SK-MEL-28 melanoma
[6] = system: SK-MEL-2 melanoma
[7] = system: EKVX NSCLC
[8] = system: SN12C renal
[9] = system: TK-10 renal
[10] = system: CAKI-1 renal
[11] = system: A498 renal
[12] = system: OVCAR-8 ovarian
[13] = system: OVCAR-5 ovarian
[14] = system: IGROV1 ovarian
[15] = system: OVCAR-3 ovarian
[16] = system: HS 578T breast
[17] = system: NCI/ADR-RES ovarian
[18] = system: BT-549 breast
[19] = system: MDA-MB-435 melanoma
[20] = system: SW-620 colon

Measured: growth

C#CCOc1cc(N(CC)CC)ccc1C(C(=O)NC(C)(C)C)N(C(=O)C1CCc2cc(F)ccc2O1)c1ccc(F)cc1F (stereo not given)
inactive: [1] 53.9% | [2] 62.1% | [3] 55.4% | [4] 29.6% | [5] 62.8% | [7] 47.6% | [8] 47.1% | [9] 61.3% | [10] 29.8% | [11] 68.9% | [12] 43.9% | [13] 64% | [14] 60.3% | [15] 33.4% | [16] 70.6% | [17] 53.1% | [18] 31.1% | [19] 40.6% | [20] 53.7%
active: [6] -30.4%

COc1ccc(Cc2nn(CC(=O)N/N=C/c3ccc(Br)cc3)c(=O)c3c(C)noc23)cc1
inactive: [3] 21.1% | [4] 72.2% | [5] 70.2% | [7] 55.1% | [8] 12.4% | [10] 21.4% | [11] 21.3% | [12] 33.9% | [13] 59% | [14] 37.6% | [15] 28.5% | [17] 41.1% | [18] 50% | [19] 54.1% | [20] 48.8%
active: [1] -53.2% | [2] -8.55% | [6] 7.39% | [9] -0.687% | [16] 2%

O=C(Nc1ccc(OCc2ccc(Cl)cc2)cc1)Nc1ccc(Cl)c(C(F)(F)F)c1
inactive: [1] 17.2% | [3] 13.4% | [5] 35.6% | [8] 18.2% | [9] 18.5% | [12] 13.5% | [13] 53.3% | [14] 47.6% | [15] 29.3% | [16] 22.1% | [19] 14.2% | [20] 25.1%
active: [2] -16.6% | [4] -6.05% | [6] -30% | [7] 2.59% | [10] 1.19% | [11] -12.4% | [17] 1.08% | [18] -17%

Cc1ccc2c(c1)C(=O)/C(=C/c1c[nH]c3ccccc13)S2
inactive: [1] 63.9% | [2] 91.9% | [3] 59.7% | [4] 72.4% | [5] 65.2% | [6] 99.7% | [7] 50.8% | [8] 51.2% | [9] 105% | [10] 37.1% | [11] 127% | [12] 55.3% | [13] 87% | [14] 59.8% | [15] 42.7% | [16] 55.6% | [17] 71.6% | [18] 33.8% | [19] 43.8% | [20] 28.6%

CCOC(=O)c1ccc(NC(=O)CSC(CC(=O)c2sc(Nc3ccccn3)nc2C)c2ccccc2F)cc1 (stereo not given)
inactive: [2] 34.2% | [3] 10.5% | [4] 39% | [5] 33.3% | [7] 20.2% | [9] 28.7% | [14] 14% | [17] 10.5%
active: [1] -12.5% | [6] -31.2% | [8] -14.8% | [10] 2.96% | [11] -1.49% | [12] -0.285% | [13] -6.86% | [15] 6.5% | [16] 8.86% | [18] -9.95% | [19] -10.7% | [20] 0.242%

CC(C)(C)c1cc(/C=C2\S/C(=N/c3ncn[nH]3)NC2=O)cc(C(C)(C)C)c1O
inactive: [1] 24.5% | [2] 36.8% | [3] 23.7% | [4] 17.5% | [5] 21.6% | [7] 12.3% | [8] 12.7% | [9] 24% | [10] 19.6% | [11] 32.8% | [12] 10.8% | [13] 32.8% | [14] 17.7% | [15] 17.3% | [16] 11.8% | [19] 11.9% | [20] 15.1%
active: [6] -7.9% | [17] 5.61% | [18] -2.05%

COc1ccc(C(=O)COc2ccc(NC(=O)Nc3ccccc3)cc2)cc1
inactive: [1] 94% | [2] 85.3% | [3] 94.1% | [4] 93.8% | [5] 102% | [6] 80.8% | [7] 82.7% | [8] 91.1% | [9] 101% | [10] 72.7% | [11] 104% | [12] 87.2% | [13] 98.7% | [14] 94.8% | [15] 104% | [16] 97.3% | [17] 86.4% | [18] 76.2% | [19] 89.4% | [20] 101%

O=C1NC(=S)S/C1=C\c1cn(-c2ccccc2)nc1-c1ccc([N+](=O)[O-])cc1
inactive: [1] 17.9% | [3] 24.7% | [5] 18.3% | [8] 14.9% | [9] 19.3% | [10] 14.5% | [12] 18% | [13] 48.5% | [14] 29.2% | [15] 21.7% | [16] 30.1% | [17] 13.6% | [20] 21.7%
active: [2] -5.53% | [4] -10.5% | [6] -29.2% | [7] 9.43% | [11] -2.74% | [18] -16% | [19] 6.24%

COc1cc(C2CC(c3ccccc3)=Nc3c(N)nc(N)nc3N2)ccc1Oc1nc(NCCO)nc(N2CCOCC2)n1 (stereo not given)
inactive: [1] 89.2% | [2] 93.3% | [3] 97.1% | [4] 101% | [5] 100% | [6] 99.7% | [7] 97.6% | [8] 94.8% | [9] 110% | [10] 93.9% | [11] 113% | [12] 102% | [13] 107% | [14] 93% | [15] 109% | [16] 78.9% | [17] 109% | [18] 92.6% | [19] 102% | [20] 107%

CCOC(=O)C1=C(N)N(c2ccc(C)cc2)C2=C(C(=O)CC(C)(C)C2)C1c1ccccc1Br (stereo not given)
inactive: [1] 83.9% | [2] 109% | [3] 93.4% | [4] 84.1% | [5] 93.7% | [6] 85% | [7] 91% | [8] 85.2% | [9] 110% | [10] 69.8% | [11] 108% | [12] 90.1% | [13] 97.5% | [14] 110% | [15] 84.9% | [16] 99.5% | [17] 95.7% | [18] 93.9% | [19] 82.6% | [20] 46%

COc1ccc(C(=O)COc2ccc(NC(=O)Nc3ccc(Cl)c(C(F)(F)F)c3)cc2)cc1
active: [6] -6.77%
inactive: [1] 25.2% | [2] 31.3% | [3] 35.3% | [4] 11.8% | [5] 40.1% | [7] 10.3% | [8] 40.9% | [9] 46.8% | [10] 27.2% | [11] 60.8% | [12] 22.5% | [13] 67.7% | [14] 49.9% | [15] 28.3% | [16] 53.4% | [17] 17.7% | [18] 38% | [19] 27.3% | [20] 54.6%

O=C1S/C(=C\c2ccc([N+](=O)[O-])cc2)C(=O)N1CCN1CCCCC1
inactive: [1] 105% | [2] 118% | [3] 102% | [4] 112% | [5] 109% | [6] 111% | [7] 104% | [8] 98.5% | [9] 106% | [10] 102% | [11] 126% | [12] 105% | [13] 114% | [14] 112% | [15] 116% | [16] 115% | [17] 109% | [18] 118% | [19] 102% | [20] 113%

O=[N+]([O-])c1cccc(-c2nnc3c(/C=C/c4ccccc4O)nc4ccccc4n23)c1
inactive: [1] 77.7% | [2] 86.5% | [3] 72.2% | [4] 59.5% | [5] 38.2% | [6] 84.1% | [7] 54.2% | [8] 63.4% | [9] 112% | [10] 40.6% | [11] 89.4% | [12] 58.1% | [13] 81.4% | [14] 68.8% | [15] 69.1% | [16] 30.7% | [17] 57.5% | [18] 62.6% | [19] 40.7% | [20] 41.7%

COc1cc(C2CC(c3ccc(Oc4ccc(Cl)cc4)cc3)=NN2c2nc(-c3ccc(Cl)cc3)c(C#N)c(N3CCOCC3)n2)cc(OC)c1OC (stereo not given)
inactive: [1] 98.8% | [2] 106% | [3] 100% | [4] 101% | [5] 97.8% | [6] 106% | [7] 94.5% | [8] 91.4% | [9] 96.1% | [10] 79% | [11] 114% | [12] 104% | [13] 101% | [14] 106% | [15] 117% | [16] 104% | [17] 98.9% | [18] 116% | [19] 94.2% | [20] 101%

Cc1ccc2sc3c(c2c1)Oc1nc[nH]c(=O)c1C3c1cccc(F)c1 (stereo not given)
inactive: [1] 102% | [2] 98.7% | [3] 91.1% | [4] 101% | [5] 110% | [6] 102% | [7] 87.9% | [8] 89.5% | [9] 154% | [10] 83.2% | [11] 129% | [12] 107% | [13] 108% | [14] 89.2% | [15] 114% | [16] 94.4% | [17] 100% | [18] 95.5% | [19] 96.1% | [20] 102%
